Measured potencies and affinities stand elsewhere.

The test system of the first experiment is Candida albicans. The settings on record: 20 µM.
For the compound `COc1ccc(Nc2ccccc2NC(=O)c2ccc(O)nc2)cc1`, the Inhibition amounted to 1.42%.
On the same count and under the same terms, the result for `O=C(C1CCN(c2cc(-n3cccc3)ncn2)CC1)N1CCc2ccccc2C1` reads 10%; that for `CCc1nc2ccc(C(=O)NCc3ccc4c(c3)OCO4)cn2c1N(C)Cc1cccs1`, 3.04%.
For `CNc1snc(C)c1C(=O)NCCOc1ccc(OC)cc1`, the Inhibition was 3.15%.
On the same count and under the same terms, next, `CCN(CC)CCCCCCNc1cc(OC)cc2c(C)ccnc12.Cc1ccc(S(=O)(=O)O)cc1`: 2.19%.
On the same count and under the same terms, next, `O=[N+]([O-])c1cn2c(n1)OC[C@@H](OCc1ccc(OC(F)(F)F)cc1)C2` [PRETOMANID]: 4.06%.
Still for that read-out and setting: the result for `COc1cc(-c2cc(-c3ccc(S(C)(=O)=O)cc3)cnc2N)ccc1O` reads 3.91%.
In the case of `Nc1ncnc2[nH]nc(Cc3cccc4ccccc34)c12`, the Inhibition was determined as 3.76%.
In the case of `COc1ccc(Cn2cnc3c(-c4ccco4)nc(Cl)nc32)cc1`, the Inhibition was determined as 6.94%.
On to `CN1CCN(S(=O)(=O)c2ccc(-c3ccc4c(Nc5ccc6nn[nH]c6c5)ccnc4c3)cc2)CC1`, for which the Inhibition was 4.6%.
Same read-out and setting: the result for `CCOc1ccc2cc(-c3nn(C(C)(C)C)c(N)c3C(N)=O)cnc2c1.Cl` reads 2.56%; that for `COc1cncc(-c2cncc(N3CCN(c4ccncc4)CC3)n2)c1`, 3.12%; that for `CCCS(=O)(=O)N1CCC(CO)(Cc2ccccc2C(F)(F)F)CC1`, 3.76%.
Same read-out and setting: the result for `O=S(=O)(c1ccc(Cl)cc1)N1CCN(C(=S)NCc2ccco2)CC1` reads 4.22%.
For `O=C(NC1CC1)c1ccc(N2CCOc3ccc(Cl)cc32)s1`, the Inhibition worked out at 6.64%.
In the case of `Cc1noc(C)c1C(=O)N1CCCC(c2[nH]c3c(C)cccc3c2-c2ccncc2)C1` (configuration not stated), the Inhibition was 4.29%.
`O=C(NC1CCN(c2ccnc3ccccc23)C1)c1cccc(C(F)(F)F)c1` (configuration not stated): the Inhibition worked out at 3.54%.
As for `CS(=O)(=O)N1CCC(Cn2nc(Cc3cccc4ccccc34)c3c(N)ncnc32)CC1`, the Inhibition amounted to 2.39%.
On the same count and under the same terms, the result for `Nc1ncnc2c1c(-c1cnc3ccccc3c1)nn2CC1CCNCC1` reads 2.53%.
On to `CCOc1ccccc1C(=O)Nc1cccc(-c2nc3ncccn3c2C)c1`, for which the Inhibition was found to be 6.34%.
In the case of `OCCc1ccc(Nc2nccc(-c3nnc4ccccn34)n2)cc1`, the Inhibition turned out to be 3.06%.
`CC(=O)N1CCc2cc3nc(C)cc(C)c3cc21`: the Inhibition worked out at 4.19%.
For `Cc1nc(-c2cccc(NCc3ccccc3)c2)[nH]c1C`, the Inhibition amounted to 2.98%.
Still for that read-out and setting: next, `CNC(=O)C1Cc2ccccc2N1C(=O)Cc1ccc(F)cc1` (configuration not stated): 3.31%.
On the same count and under the same terms, next, `COc1cccc(CC(=O)N2CCC(n3c(C)nc4ccc(F)cc43)CC2)c1`: 3.01%; `N#Cc1ccc(-c2ccc(OCC(N)=O)cc2)cc1`: 3.25%.
Same read-out and setting: next, `CC(C)c1ncc(-c2ccncc2)c([C@H]2CC[C@H](CNC(=O)c3cccnc3)CC2)n1`: 1.5%; `COc1cc(C2=NCCN2)ccc1-c1cn(-c2cccc(C3=NCCN3)c2)nn1`: 2.69%; `CS(=O)(=O)c1ccccc1C(=O)N(Cc1ccccc1)c1ccccc1`: 3.84%.
With `Nc1ccc(C(=O)Nc2ccc(-c3nc4ccccc4o3)cc2)cc1`, the Inhibition came out at 15.1%.
Same read-out and setting: the result for `CNc1cc(C)nc(C2CN(C(=O)c3n[nH]c4ccccc34)CCO2)c1` (configuration not stated) reads 2.95%.
For the compound `Cc1cc(C(=O)Nc2cnn(Cc3ccc(Cl)cc3Cl)c2)no1`, the Inhibition worked out at 11.5%.
On to `O=C(Nc1ccccc1-c1nc2c(C(=O)O)cccc2o1)c1ccccc1`, for which the Inhibition stood at 5.59%.
With `Cl.c1ccc(C[C@@H]2CN(c3nccc(Oc4ccc(-n5ccnc5)cc4)n3)CCN2)cc1`, the Inhibition worked out at 3.57%.
With `CCCCS(=O)(=O)Nc1ccc2cnn(C)c2c1`, the Inhibition was 2.57%.
Regarding `CCS(=O)(=O)N(Cc1ccco1)Cc1cc2ccc(C)cc2nc1O`, the Inhibition is 3.52%.

The test system of the next experiment is Cryptococcus neoformans. The settings on record: Concentration 20 uM; ASSAY_TEST Inhibition of Fungal Growth; detection method Resazurin; Absorption (OD600-OD570); plate type 384well; NBS; CORNING #3640.
As for `COc1ccc(Nc2ccccc2NC(=O)c2ccc(O)nc2)cc1`, the Inhibition was -7.76%.
On the same count and under the same terms, next, `O=C(C1CCN(c2cc(-n3cccc3)ncn2)CC1)N1CCc2ccccc2C1`: 3.06%; `CCc1nc2ccc(C(=O)NCc3ccc4c(c3)OCO4)cn2c1N(C)Cc1cccs1`: -6.4%; `CNc1snc(C)c1C(=O)NCCOc1ccc(OC)cc1`: 1.78%.
In the case of `CCN(CC)CCCCCCNc1cc(OC)cc2c(C)ccnc12.Cc1ccc(S(=O)(=O)O)cc1`, the Inhibition came to 2.4%.
On to `O=[N+]([O-])c1cn2c(n1)OC[C@@H](OCc1ccc(OC(F)(F)F)cc1)C2` [PRETOMANID], for which the Inhibition was -5.11%.
Turning to `COc1cc(-c2cc(-c3ccc(S(C)(=O)=O)cc3)cnc2N)ccc1O`, the Inhibition is -7.2%.
For the compound `Nc1ncnc2[nH]nc(Cc3cccc4ccccc34)c12`, the Inhibition is -8.72%.
Same read-out and setting: the result for `COc1ccc(Cn2cnc3c(-c4ccco4)nc(Cl)nc32)cc1` reads -6.4%.
As for `CN1CCN(S(=O)(=O)c2ccc(-c3ccc4c(Nc5ccc6nn[nH]c6c5)ccnc4c3)cc2)CC1`, the Inhibition is given as -7.38%.
The same measure, in the same setting: next, `CCOc1ccc2cc(-c3nn(C(C)(C)C)c(N)c3C(N)=O)cnc2c1.Cl`: -7.03%.
Regarding `COc1cncc(-c2cncc(N3CCN(c4ccncc4)CC3)n2)c1`, the Inhibition amounted to 4.32%.
Same read-out and setting: the result for `CCCS(=O)(=O)N1CCC(CO)(Cc2ccccc2C(F)(F)F)CC1` reads -2.93%; that for `O=S(=O)(c1ccc(Cl)cc1)N1CCN(C(=S)NCc2ccco2)CC1`, -0.21%; that for `O=C(NC1CC1)c1ccc(N2CCOc3ccc(Cl)cc32)s1`, 31.76%.
The same measure, in the same setting: next, `Cc1noc(C)c1C(=O)N1CCCC(c2[nH]c3c(C)cccc3c2-c2ccncc2)C1` (configuration not stated): -7.96%; `O=C(NC1CCN(c2ccnc3ccccc23)C1)c1cccc(C(F)(F)F)c1` (configuration not stated): -3.95%.
On to `CS(=O)(=O)N1CCC(Cn2nc(Cc3cccc4ccccc34)c3c(N)ncnc32)CC1`, for which the Inhibition is listed as -6.98%.
Same read-out and setting: next, `Nc1ncnc2c1c(-c1cnc3ccccc3c1)nn2CC1CCNCC1`: -1.76%; `CCOc1ccccc1C(=O)Nc1cccc(-c2nc3ncccn3c2C)c1`: -7.75%.
In the case of `OCCc1ccc(Nc2nccc(-c3nnc4ccccn34)n2)cc1`, the Inhibition was -9.75%.
Still for that read-out and setting: the result for `CC(=O)N1CCc2cc3nc(C)cc(C)c3cc21` reads -7.03%.
On the same count and under the same terms, next, `Cc1nc(-c2cccc(NCc3ccccc3)c2)[nH]c1C`: -12.15%.
With `CNC(=O)C1Cc2ccccc2N1C(=O)Cc1ccc(F)cc1` (configuration not stated), the Inhibition is recorded as -12.98%.
In the case of `COc1cccc(CC(=O)N2CCC(n3c(C)nc4ccc(F)cc43)CC2)c1`, the Inhibition was -4.62%.
As for `N#Cc1ccc(-c2ccc(OCC(N)=O)cc2)cc1`, the Inhibition is recorded as -13.05%.
The same measure, in the same setting: the result for `CC(C)c1ncc(-c2ccncc2)c([C@H]2CC[C@H](CNC(=O)c3cccnc3)CC2)n1` reads -3.68%; that for `COc1cc(C2=NCCN2)ccc1-c1cn(-c2cccc(C3=NCCN3)c2)nn1`, 3.58%.
Same read-out and setting: next, `CS(=O)(=O)c1ccccc1C(=O)N(Cc1ccccc1)c1ccccc1`: -8.51%; `Nc1ccc(C(=O)Nc2ccc(-c3nc4ccccc4o3)cc2)cc1`: -12.24%; `CNc1cc(C)nc(C2CN(C(=O)c3n[nH]c4ccccc34)CCO2)c1` (configuration not stated): -9.16%.
Still for that read-out and setting: the result for `Cc1cc(C(=O)Nc2cnn(Cc3ccc(Cl)cc3Cl)c2)no1` reads -4.75%.
On to `O=C(Nc1ccccc1-c1nc2c(C(=O)O)cccc2o1)c1ccccc1`, for which the Inhibition is -2.58%.
The same measure, in the same setting: next, `Cl.c1ccc(C[C@@H]2CN(c3nccc(Oc4ccc(-n5ccnc5)cc4)n3)CCN2)cc1`: -6.59%.
Still for that read-out and setting: next, `CCCCS(=O)(=O)Nc1ccc2cnn(C)c2c1`: -4.93%; `CCS(=O)(=O)N(Cc1ccco1)Cc1cc2ccc(C)cc2nc1O`: -6.36%.

For orientation: Inhibition means the change of the read-out against control, counted positive when it falls.

The values above are taken from ChEMBL document CHEMBL4513149, “CO-ADD screening of MMV (CH) - MMV compounds” (2021).
